Eleven molecules from PubChem BioAssay (EPA / NIEHS) can be followed below.

Records with an inconclusive call do not appear. The source made the active and inactive calls. How the source made its calls, unless noted: active means hit-call score of the fitted dose curve at least 0.9, where 1 is the maximum; inactive means score below 0.9.

A short description of assay [1]: CCTE_Harrill_HTTr_Viability_MCF7: CCTE's 6-hour Cell Viability Assessment for the High-Throughput Transcriptomics (HTTr) Platform, in MCF-7 cells cultured in DMEM + 10% fetal bovine serum, Harrill Lab (AID 2284010). A digest of the protocol: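 MCF-7 cells in DMEM + 10% FBS, 384-well, exposed 6 h to an eight-point dilution series. Membrane integrity scored by high-content imaging of propidium iodide exclusion; bidirectional fit versus DMSO.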

Assay [2] can be described thus: CCTE_Harrill_HTTr_Apoptosis_MCF7: CCTE's 6-hour Apoptosis Assessment for the High-Throughput Transcriptomics (HTTr) Platform, in MCF-7 cells cultured in DMEM + 10% fetal bovine serum, Harrill Lab (AID 2284011). Put shortly: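 Apoptosis in MCF-7 cells grown in DMEM with 10% fetal bovine serum was scored after a six hour exposure by high content imaging of caspase-3/7 activation (CellEvent Caspase 3/7 Green), with DMSO serving as negative control and baseline.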

A short description of assay [3]: CCTE_Harrill_HTTr_CellCount_MCF7: CCTE's Cell Proliferation Assessment for the High-Throughput Transcriptomics (HTTr) Platform, Harrill Lab (AID 2284012; active means hit-call score of the fitted dose curve at least 0.9, where 1 is the maximum;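 further: cells exposed to compound for six hours; intended direction is loss of nuclei count meaning fewer cells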). Put shortly:
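MCF7 cells exposed 6 hours to an eight-point dilution series; Hoechst-stained nuclei counted by high-content imaging. Bidirectional curve fitting against DMSO baseline.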

The nature of assay [4]: CCTE_Deisenroth_AIME_384WELL_CTox_Active: Cytotoxicity Assessment (CTOX) in CCTE's 384-well Estrogen Receptor Transactivation Assay with AIME metabolic competence (metabolism positive), Deisenroth Lab (AID 2284037; active means hit-call score of the fitted dose curve at least 0.9, where 1 is the maximum;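 further: activity means signal loss indicating cell death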). Put shortly:
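Chemicals pre-incubated 2 hours with alginate-immobilised phenobarbital/beta-naphthoflavone-induced male Sprague Dawley rat liver S9, then conditioned medium applied 24 hour to VM7Luc4E2 cells. Viability by fluorogenic protease substrate; 10-point series 0.002 - 200 uM.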

A short description of assay [5]: CCTE_Shafer_MEA_acute_burst_number: CCTE's Neural Acute Assay for Single-Electrode Bursts, Shafer Lab (AID 2284013). A digest of the protocol: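 Primary rat cortical neurons on 16-electrode MEA wells, treated on DIV 13 or 15 with compound at 0.03-40 uM. Single-electrode burst count from 40-min recordings at 37 C before and after exposure; percent change from baseline per well, DMSO negative control.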

The nature of assay [6]: CCTE_Shafer_MEA_acute_burst_duration_mean: CCTE's Neural Acute Assay for Mean Burst Duration, Shafer Lab (AID 2284014).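 Further: hits are decreases in mean burst duration relative to DMSO controls.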 A digest of the protocol: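 Rat primary cortical neurons on 48-well MEA, treated at DIV 13 or 15 with 0.03-40 uM in at least 3 wells. Value is percent change in mean burst duration, comparing 40 min recordings at 37 C before and during exposure.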
Assay [7] is described as follows: CCTE_Shafer_MEA_acute_per_burst_spike_number_mean: CCTE's Neural Acute Assay for Average Number of Spikes Per Burst, Shafer Lab (AID 2284015).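 Further: hits are decreases in mean spikes per burst versus baseline.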 Put shortly: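 We recorded spontaneous network firing of rat cortical neurons for 40 min before and 40 min during exposure to compound at 0.03-40 uM, at 37 C. Spikes were detected adaptively at 8x rms noise, and the change in average spikes per burst was fitted against DMSO.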

Assay [8] in a line: CCTE_Shafer_MEA_acute_interburst_interval_mean: CCTE's Neural Acute Assay for Mean Interburst Interval, Shafer Lab (AID 2284016).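 Further: percent change of mean interburst interval versus each well's own pre-dose baseline; curves fitted for decrease in interburst interval relative to DMSO.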 A digest of the protocol: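 MEA recording of spontaneous network bursting in primary rat cortical cultures; mean interburst interval was compared before and after a 40-min compound exposure (0.03-40 uM) and expressed as percent change, relative to DMSO.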

Assay [9] is described as follows: CCTE_Shafer_MEA_acute_burst_percentage_mean: CCTE's Neural Acute Assay for Percentage of Spikes in a Burst, Shafer Lab (AID 2284017).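 On AC50: curve fitted for loss of signal so potency reflects decreased burst percentage.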 A digest of the protocol:
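Compounds were tested at 0.03-40 uM on primary rat cortical neuron networks grown over microelectrodes, with at least three wells per compound. Spontaneous firing was recorded for 40 min before and 40 min after dosing, and the change in burst percentage was computed per well.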

Assay [10] is described as follows: CCTE_Shafer_MEA_acute_per_network_burst_spike_number_mean: CCTE's Neural Acute Assay for Average Number of Spikes in a Network Burst, Shafer Lab (AID 2284019).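 On AC50: curve fitted for loss of signal so actives reduce spikes per network burst.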 A digest of the protocol: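 Rat primary cortical neurons on 48-well MEA at DIV 13 or 15, 37 C; compounds 0.03-40 uM, at least three wells each. 40-min baseline then 40-min exposure recording; percent change in mean spikes per network burst.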

Assay [11] can be described thus: CCTE_Shafer_MEA_acute_per_network_burst_spike_number_std: CCTE's Neural Acute Assay for Standard Deviation of Number of Spikes in a Network Burst, Shafer Lab (AID 2284020).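 Further: fitted for decrease in spike-number SD versus DMSO so actives lower it.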 A digest of the protocol: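 Rat primary cortical neurons on 48-well MEA (16 electrodes/well), treated DIV 13 or 15 at 0.03-40 uM, ≥3 wells per compound. 40 min recordings at 37 C before and after dosing; value is percent change in network-burst spike-number SD, negative direction vs DMSO.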

Assay [12] is described as follows: CCTE_Shafer_MEA_acute_per_network_burst_electrodes_number_mean: CCTE's Neural Acute Assay for Mean Number of Electrodes in a Network Burst, Shafer Lab (AID 2284021).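 Further: curves fitted for decreases only so hits reduce electrodes per burst.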 Put shortly: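 Percent change from baseline in average electrode count per network burst, rat cortical cultures on 48-well MEAs; 40-min recordings each side of exposure, DIV 13 or 15; threshold 8x rms noise; DMSO as negative control.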

Assay [13] can be described thus: CCTE_Shafer_MEA_acute_network_burst_percentage: CCTE's Neural Acute Assay for Percentage of Network Bursts, Shafer Lab (AID 2284022).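 Further: curves fitted for loss so actives lower network burst percentage.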 A digest of the protocol: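 On DIV 13 or 15, at least three wells of rat cortical neurons per compound are dosed at 0.03-40 uM. Spontaneous firing is detected at 8x rms noise for 40 min before and after dosing at 37 C. The percent change in network-burst spike share is reported.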

A short description of assay [14]: CCTE_Shafer_MEA_acute_cross_correlation_area: CCTE's Neural Acute Assay for Area of Cross Correlation, Shafer Lab (AID 2284024).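 Further: area under pooled inter-electrode spike cross-correlation near zero lag as percent change from own baseline; curves fitted for loss of cross-correlation area so actives lower synchrony.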 Put shortly:
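Extracellular recordings from cultured rat cortical neurons measure network synchrony as cross-correlation area; each well's post-compound value (0.03-40 uM, 40 min) is compared with its own 40 min baseline to give percent change.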

The nature of assay [15]: CCTE_Shafer_MEA_acute_cross_correlation_HWHM: CCTE's Neural Acute Assay for Cross Correlation at Half Width at Half Maximum, Shafer Lab (AID 2284026).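 Further: percent change per well from pre-dose baseline in spike cross-correlogram half width; hits are a decrease in cross-correlogram half width relative to DMSO.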 A digest of the protocol: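 Percent change in cross-correlogram half width at half maximum, narrower meaning more synchrony, was derived per well from paired 40-min recordings before and during exposure to 0.03-40 uM compound in rat cortical cultures at 37 C.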

The nature of assay [16]: CCTE_Shafer_MEA_acute_synchrony_index: CCTE's Neural Acute Assay for Synchrony, Shafer Lab (AID 2284027).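 Further: network synchrony index of spontaneous spiking in primary rat cortical neurons on MEAs; fitted for loss of signal so actives lower synchrony relative to DMSO.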 A digest of the protocol: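 Primary rat cortical neurons on 48-well MEAs, dosed at 0.03–40 uM on DIV 13 or 15. Spikes are recorded for 40 min at 37C before and after exposure, and synchrony index (0–1) is expressed as percent change from baseline per well.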
Assay [17] addresses Estrogen receptor (Homo sapiens) (UniProt P03372). The experiment in a line: CCTE_Deisenroth_AIME_384WELL_LUC_Active: CCTE's 384-well Estrogen Receptor Transactivation Assay with AIME metabolic competence (ERTA luciferase; metabolism positive), Deisenroth Lab (AID 2284030; active means hit-call score of the fitted dose curve at least 0.9, where 1 is the maximum). A digest of the protocol:
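Estrogenic luciferase signal in VM7Luc4E2 cells is measured at 24 hour, after chemicals have been preconditioned 2 hours with PB/BNF-induced rat hepatic S9 in alginate. Gain of signal is fitted relative to 17beta-estradiol, across 0.002 - 200 uM.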

Assay [18] can be described thus: CCTE_Shafer_MEA_dev_per_burst_spike_percent: CCTE's Neural Network Formation Assay for Percent of Spikes in a Burst, Shafer Lab (AID 2284032).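 On AC50: fitted as a decrease in burst spike percentage below DMSO baseline.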 Put shortly: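 Rat primary cortical neurons on 16-electrode MEA wells, dosed from plating day 0 for 12 days with renewal on DIV 5 and 9; spikes-in-bursts percentage averaged over bursting electrodes, collapsed as AUC across days 5, 7, 9, 12; loss direction versus DMSO.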

Assay [19] can be described thus: CCTE_Deisenroth_AIME_96WELL_CTox_Active: Cytotoxicity Assessment (CTOX) in CCTE's 96-well Estrogen Receptor Transactivation Assay with AIME metabolic competence (metabolism positive), Deisenroth Lab (AID 2284028; active means hit-call score of the fitted dose curve at least 0.9, where 1 is the maximum). Put shortly:
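Chemicals (0.002–200 uM) were first incubated 2 h with alginate-immobilized phenobarbital/beta-naphthoflavone-induced male rat liver S9; conditioned medium then went onto VM7Luc4E2 cells for 24 h, with viability read by protease-substrate fluorescence, fitted bidirectionally.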

A short description of assay [20]: CCTE_Deisenroth_AIME_96WELL_CTox_Inactive: Cytotoxicity Assessment (CTOX) in CCTE's 96-well Estrogen Receptor Transactivation Assay without AIME metabolic competence (metabolism negative), Deisenroth Lab (AID 2284029; active means hit-call score of the fitted dose curve at least 0.9, where 1 is the maximum). A digest of the protocol:
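Chemicals (0.002 - 200 uM, 10 points) incubated 2 h with alginate-water microspheres (no S9), then medium moved onto VM7Luc4E2 cells for 24 h. Viability by protease-substrate cleavage to fluorescent probe; bidirectional fitting.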

Chain of Estrogen receptor (Homo sapiens) (P03372 whole entry, looked up): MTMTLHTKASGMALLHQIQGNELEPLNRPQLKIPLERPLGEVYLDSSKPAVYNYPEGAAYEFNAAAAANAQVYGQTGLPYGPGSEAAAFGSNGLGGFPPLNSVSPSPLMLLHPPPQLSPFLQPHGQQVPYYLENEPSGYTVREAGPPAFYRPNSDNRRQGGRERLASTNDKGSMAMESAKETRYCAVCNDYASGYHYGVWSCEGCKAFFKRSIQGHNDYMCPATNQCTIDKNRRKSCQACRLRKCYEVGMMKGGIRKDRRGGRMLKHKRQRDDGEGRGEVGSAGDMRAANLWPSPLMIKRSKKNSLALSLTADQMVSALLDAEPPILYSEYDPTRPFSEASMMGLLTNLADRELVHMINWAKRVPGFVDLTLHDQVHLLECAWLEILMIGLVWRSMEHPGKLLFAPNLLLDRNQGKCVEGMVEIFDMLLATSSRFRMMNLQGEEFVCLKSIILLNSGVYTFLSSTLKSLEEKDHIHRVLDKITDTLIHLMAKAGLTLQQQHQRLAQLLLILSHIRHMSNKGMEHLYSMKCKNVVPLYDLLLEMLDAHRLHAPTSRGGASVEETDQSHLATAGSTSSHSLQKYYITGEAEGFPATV

Consider `Cc1c(-c2cccnc2)c2ccccc2n1CCCCC(=O)O`, for which the outcome in [1], in assay [2], in assay [3] and in assay [4] was inactive.

A word on the AC50: it is the concentration at which the activity in the assay is half-maximal. For the molecule `CCCCCCc1ccc(O)cc1O`, the outcome in assay [1], in assay [2], in assay [3], in [6], in assay [13] and in [14] was inactive. The concentration at half-maximal activity (AC50) in assay [5] is 12.5 µM (active); in [7], 20 µM (active); in assay [8], 30.1 µM (active); in assay [9], 15 µM (active); in assay [10], 6.93 µM (active); in assay [11], 15.9 µM (active). Also, the AC50 was 8.5 µM (active) in assay [12], 20 µM (active) in [15], 6.73 µM (active) in assay [16] and 104 µM (active) in assay [4].

In the case of `CCCCC(CC)COC(=O)CCCCCCCCC(=O)OCC(CC)CCCC` (stereo unspecified), the result in [1], in assay [2], in [5], in [6], in assay [7] and in assay [8] was inactive. The molecule was classed as inactive in [9], in assay [10], in assay [11], in assay [12], in assay [13] and in [14]. Besides, the molecule was called inactive in [15] and in assay [16].

Regarding `Cc1ccc(O)cc1`, the result in assay [1], in assay [2], in [3] and in assay [4] was inactive.

For the molecule `On1ccccc1=S`, the result in assay [1], in assay [2], in assay [3], in assay [5], in assay [6] and in [7] was inactive. Besides, the molecule was called inactive in [8], in [9], in [10], in [11], in assay [12] and in assay [13]. In addition, the call in assay [14], in [15], in assay [16] and in [4] was inactive.

As to `COCCOCCOCCOC`, the outcome in [1], in assay [2], in [3] and in assay [4] was inactive.

Take `O=C(O)c1cccc(Oc2ccccc2)c1`: the outcome in [1], in assay [2], in assay [3], in assay [17] and in assay [4] was inactive.

On to `COCCOc1cc2cc(C(=O)NC3CCN(C(C)C)CC3)n(CC(=O)Nc3ccc(Cl)cn3)c2cn1`, for which the result in [1], in assay [2], in assay [3] and in assay [4] was inactive.

Consider `CC[C@H](C)C(=O)O[C@H]1C[C@@H](C)C=C2C=C[C@H](C)[C@H](CC[C@@H]3C[C@@H](O)CC(=O)O3)[C@H]21`, for which the outcome in assay [1] and in [2] was inactive. The AC50 in [18] is 10 µM (active).

Take `COc1ccc(-n2nc(C(F)F)cc2-c2ccc(S(C)=O)cc2)cc1` (stereo unspecified): the outcome in assay [1], in [2], in assay [3] and in [18] was inactive.

Consider `Cn1c(=O)c2c(ncn2C)n(C)c1=O`, for which the molecule was classed as inactive in assay [19] and in assay [20].
